Assay outcomes (PubChem BioAssay)
GDH-TPI counter-1: inhibits GDH-TPI coupling enzymes, artifact for Mtb FBA screen; GDH-TPI coupled enzyme counterscreen, NADH absorbance; inhibition, % at 4.8 µM; hit rate 1.2% among 360,000; AID 588335;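 note: 0% = DMSO wells and 100% = wells lacking the enzyme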
BH1578 lux ind: inducers of Vibrio cholerae quorum light production without autoinducers. V. cholerae BH1578 lux reporter, luminescence, 6 h. activation, % at 18.7 µM. hit rate 0.16% among 350,000. AID 588436; in the data active = activation mostly above about 9.7%, no sharp cut-off
CCHFV vOTU inh: CCHFV vOTU protease inhibition. Pep-AMC fluorescence. inhibition, % at 11.5 µM. hit rate 0.55% among 370,000. AID 651958; note: 0% = vehicle wells with enzyme and 100% = no enzyme wells
Mtb FBA inh: Mtb fructose-bisphosphate aldolase inhibition; P9WQA3; purified M. tuberculosis FBA, fluorescence read-out; inhibition, % at 1 µM; hit rate 2.3% among 360,000; in the data active = inhibition above about 27%;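 note: 0% = vehicle and 100% = reference inhibitor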
Target sequence (P9WQA3 whole entry, looked up): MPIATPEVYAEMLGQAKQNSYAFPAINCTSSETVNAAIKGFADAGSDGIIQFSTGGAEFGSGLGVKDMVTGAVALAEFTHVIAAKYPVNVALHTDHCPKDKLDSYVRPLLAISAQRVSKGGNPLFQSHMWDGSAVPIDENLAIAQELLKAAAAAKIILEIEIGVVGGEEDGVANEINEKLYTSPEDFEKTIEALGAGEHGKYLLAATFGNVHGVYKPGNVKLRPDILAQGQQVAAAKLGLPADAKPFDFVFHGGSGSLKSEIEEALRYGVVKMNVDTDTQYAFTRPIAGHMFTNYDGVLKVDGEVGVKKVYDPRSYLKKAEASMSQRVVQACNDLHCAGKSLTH
Mtb FBA inh conf: Mtb FBA inhibition, confirmed. shares compounds with Mtb FBA inh. purified M. tuberculosis FBA, fluorescence read-out. inhibition, % at 1 µM. hit rate 78% among 5,600; in the data active = inhibition above about 27%;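 note: 0% = vehicle wells and 100% = reference inhibitor wells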
GDH-TPI counter-2: GDH-TPI inhibition counter-screen for FBA inhibitors; shares compounds with Mtb FBA inh; GDH-TPI coupled enzyme counterscreen, fluorescence; inhibition, % at 1 µM; hit rate 81% among 5,600; in the data active = inhibition above about 10%
An asterisk follows results filed as active; i = inactive; x = no result shown; + = active, no number. Sampled rows, rich in hits. Any-hit rate of the full collection: about 3.9%. Cut-off read from the data, not from the text of the source, unless noted: active = inhibition above about 30%; inactive = the rest.

SMILES	GDH-TPI counter-1	BH1578 lux ind	CCHFV vOTU inh	Mtb FBA inh	Mtb FBA inh conf	GDH-TPI counter-2
Cc1ccc2nc(-c3cccc(SC4CCCCC4)c3)c(NCc3ccccc3)n2c1	9	-1	-10	19	x	x
Cc1c(CC(=O)NCCCC(=O)O)c(=O)oc2cc3occ(-c4ccccc4)c3cc12	17	i	9	4	x	x
O=C(Cn1c(=O)n(CC2CS2)c2ccccc21)N1CCCCCC1 (stereo not given)	-8	3	5	4	x	x
O=C(Nc1cccc2ccccc12)N1CCN(Cc2ccccc2)CC1	-13	i	-3	33*	96*	74*
O=C(CCCN1C(=O)c2cccc3cccc(c23)C1=O)NCc1cccnc1	2	0	-11	35*	+	+
CC(=O)C1=C(O)C(=O)N(c2cccnc2)C1c1cccc([N+](=O)[O-])c1 (stereo not given)	13	-1	4	-3	x	x
COC(=O)C1=CN(c2cc(C)cc(C)c2)C=C(C(=O)OC)C1c1cccc(F)c1	-1	0	-24	2	x	x
Clc1ccc2nc(-c3ccco3)c(Cc3ccccc3)n2c1	x	x	8	3	x	x
O=C(CN1C(=O)c2cccc3cccc(c23)C1=O)N1CCCCCC1	27	0	-4	33*	96*	85*
COc1cc(/C=N/NC(=O)c2ccncc2)ccc1O	23	0	10	-1	x	x
COc1cc(OC)cc(-c2c(-c3cccs3)c3cc(-c4cccc5[nH]ccc45)ccc3n2C)c1	21	i	0	47*	112*	79*
CCOc1ccccc1-c1cc(C(=O)N/N=C/c2ccc3c(c2)OCO3)c2ccccc2n1	16	i	13	66*	+	+
CCN(CC)CCNC(=O)c1cc(Sc2nnc(C)s2)nc2ccccc12	19	i	-4	-3	x	x
COc1cccc(/C=N/NC(=O)CSCC(=O)Nc2ccccc2)c1O	7	i	-3	0	x	x
COc1ccc(CCNc2ncnc3c2[nH]c2cc(OC)c(OC)cc23)cc1OC	23	4	-13	68*	112*	101*
COc1ccc(-c2cc(C(F)F)n3ncc(C(=O)NCC4CCCO4)c3n2)cc1 (stereo not given)	26	6	-19	29*	96*	76*
Nc1ccccc1C(=O)NC1CCCNC1=O (stereo not given)	-2	0	-8	61*	+	+
COCCn1cc(C(=O)NCCCN2CCC(C)CC2)c2c3ccccc3n(C)c2c1=O	12	-4	-8	28*	+	+
CC1CN(c2oc(-c3ccccc3Cl)nc2C#N)CC(C)O1 (stereo not given)	-2	0	-1	5	x	x
Cc1cccn2c(=O)c3cc(C(=O)N4CCCC(C)C4)sc3nc12 (stereo not given)	21	0	8	22	x	x
CCCCCCCCN1C(=O)[C@H](CC(=O)NCC2CCCCC2)C[C@@]2(C(=O)OCC)CCCC=C12	x	x	20	x	x	x
COc1ccc2oc(-c3ccccc3)c(C(N)=O)c2c1	21	i	-37	99*	110*	88*
Cc1ccc2[nH]c3c(=O)n(N)c(C)nc3c2c1	14	0	4	41*	39*	27*
Cc1ccc(-c2csc3nc4ccc(C(=O)NCCO)cc4c(=O)n23)cc1	5	i	-44	31*	+	+
CCCCCCCC/C=C\CCCCCCCC(=O)NCCO	0	i	4	4	x	x
SMILES	GDH-TPI counter-1	BH1578 lux ind	CCHFV vOTU inh	Mtb FBA inh	Mtb FBA inh conf	GDH-TPI counter-2
C=CCOc1ccc(-c2n[nH]c(=S)o2)cc1	4	0	-2	35*	87*	76*
CCCN(CCC)Cc1cc(=O)oc2cc(OC)ccc12	x	x	-27	51*	4	-1
CC(=O)c1ccc(NC(=O)CC2S/C(=N/N=C3CCCCCC3)NC2=O)cc1 (stereo not given)	0	1	0	-1	x	x
CCc1cc2c(CN(C)Cc3ccccc3F)cc(=O)oc2cc1O	6	i	-44	58*	+	+
CCCCn1nnnc1NCc1cccs1	-11	0	3	1	x	x
COc1ccc(C(=O)N2CCC(C)(C(=O)NS(=O)(=O)C3CC3)C2)cc1F (stereo not given)	-2	i	-9	0	x	x
Cc1cccc(NC(=O)C(=O)NCC2CCCN2S(=O)(=O)c2cccs2)c1 (stereo not given)	3	-1	12	0	x	x
[N-]=[N+]=NCc1cn2cccnc2n1	5	0	-13	63*	79*	63*
Cc1cc(C)cc(NS(=O)(=O)c2cccs2)c1	-7	i	6	-1	x	x
Brc1ccc2nc(-c3ccco3)c(Cc3ccsc3)n2c1	x	x	8	-2	x	x
Cc1cccc(S(=O)(=O)c2c(N)n(Cc3ccco3)c3nc4ccccc4nc23)c1	7	0	-76	101*	76*	61*
O=C(Nc1ccc2ccccc2c1)N1CCN(c2ncccc2C(F)(F)F)CC1	-3	3	4	37*	-9	-5
C=CCN1C(=O)c2n[nH]c(COC)c2C1c1ccc2c(c1)OCO2 (stereo not given)	x	x	11	x	x	x
Cc1ccc2nc(C)c(C(=O)N/N=C/c3ccc(C(=O)O)cc3)cc2c1	2	0	2	1	x	x
Cc1cccc(NC(=O)c2cccc(N3C(=O)CCC3=O)c2)c1	-2	0	13	1	x	x
C/C(=C\C(=O)c1ccc(C)cc1)NCc1ccc(F)cc1	22	i	9	0	x	x
Nc1nc(N2CCCCC2)nc2ccccc12	13	x	-13	31*	44*	37*
CC1(C)Oc2ccc3ccc(=O)oc3c2C(N2CCCCC2)C1O (stereo not given)	-3	0	-10	6	x	x
O=C(/C=C/c1ccccc1Cl)Nc1cccnc1	6	-1	-5	-2	x	x
Cc1ccc(NC(=O)CN(C)C(=O)CSc2ccc3c(c2)OCCO3)cc1	-3	-1	-6	1	x	x
Cc1nc2nc(-c3ccc(F)cc3)cn2nc1C	9	1	-161	50*	43*	38*
Cc1cc(/C=N/n2cnnc2)c(C)n1-c1ccccc1	7	-1	9	11	x	x
CC1CCN(c2nc(CN3CCCCC3)nc3scc(-c4ccccc4)c23)CC1	-11	0	11	-2	x	x
COCCCNC(=O)c1c(NC(=O)c2ccco2)n(Cc2ccccc2)c2nc3ccccc3nc12	15	i	-49	45*	47*	37*
